We go through 8 compounds from PubChem BioAssay.

Test [1] in a line: optical density shifts of acrAB sulA E. coli – strain DRC41, OD650, 48 h, E. coli filamentation inducer project, primary screen (AID 1152).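 Note: E. coli MC1000 strain DRC41 lacking acrAB efflux pump and sulA.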 The following applies: higher = more signal, called active from +8 up or from −8 down.
The nature of test [2]: probe aLefty1 binding on compound microarray – biochemical, small-molecule microarray, 635/667 nm fluorescence, primary screen (AID 1153).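 Note: score merges spot fluorescence with signal-to-noise ratio from the scanned slide images.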 As to conditions: higher = more signal.
The nature of test [3]: plasmodial surface anion channel blockers, osmotic lysis – cell-based, P. falciparum Indochina, OD700, 1 h, primary screen (AID 1154). The following applies: P. falciparum Indochina infected RBC osmotic lysis, higher = more signal, called active from +8 up or from −8 down.
The nature of test [4]: plasmodial surface anion channel blockers, osmotic lysis – cell-based, P. falciparum Indochina, OD700, 2 h, primary screen (AID 1155).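 Note: lysis reports solute entry through the parasite surface anion channel PSAC.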 The following applies: P. falciparum Indochina infected erythrocytes, higher = more signal, called active from +8 up or from −8 down.
Test [5] is described as follows: changes in parasitized red cell lysis, either direction – P. falciparum Indochina, OD700, 3 h, PSAC antagonist project, primary screen (AID 1156). As to conditions: P. falciparum-infected erythrocytes, osmotic lysis, higher = more signal, called active from +8 up or from −8 down.
Test [6] can be described thus: plasmodial surface anion channel blockers, osmotic lysis – cell-based, P. falciparum Indochina, OD700, 18 h, primary screen (AID 1157). The following applies: P. falciparum Indochina infected erythrocytes, osmotic lysis OD700, 18 h; higher = more signal, called active from +8 up or from −8 down.
Test [7] in a line: S6 kinase pathway phospho-S6 level changes – cell-based, A549, cytoblot, luminescence, serum-stimulated, primary screen (AID 1158).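 Note: serum-stimulated A549 lung adenocarcinoma cells; signal is phosphorylated S6 detected by cytoblot immunostaining with HRP secondary.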 The following applies: 5 h, higher = more signal.
Test [8] deals with NADPH oxidase 2 (Homo sapiens) (UniProt P04839). Nature of the test: compounds shifting NOX2 Amplex Red fluorescence – cell-based, HEK293-NOX2, PMA-stimulated, NOX inhibitor project, primary screen (AID 1159). Note: test concentration not given here. The following applies: 45 min, higher = more signal, called active from +8 up or from −8 down.
Test [9] addresses NADPH oxidase 4 (Homo sapiens) (UniProt Q9NPH5). Kind of test: compounds shifting NOX4 Amplex Red fluorescence – cell-based, HEK293-NOX4, tetracycline-induced, NOX inhibitor project, primary screen (AID 1160). The following applies: HEK293-NOX4, Amplex Red H2O2 fluorescence, 45 min; higher = more signal, called active from +8 up or from −8 down.
Test [10] concerns the target NADPH oxidase 5 (Homo sapiens) (UniProt Q96PH1). Nature of the test: compounds shifting NOX5 Amplex Red fluorescence – cell-based, HEK293-NOX5, NOX inhibitor project, primary screen (AID 1161). As to conditions: HEK293-NOX5, ionomycin, 45 min, higher = more signal.

Where “and” joins values, the source holds several entries; their conditions need not be identical. Equal entries are not always repeated. Calls of active or inactive are those of the source.

Sequence of NADPH oxidase 2 (Homo sapiens) (P04839 whole entry, looked up): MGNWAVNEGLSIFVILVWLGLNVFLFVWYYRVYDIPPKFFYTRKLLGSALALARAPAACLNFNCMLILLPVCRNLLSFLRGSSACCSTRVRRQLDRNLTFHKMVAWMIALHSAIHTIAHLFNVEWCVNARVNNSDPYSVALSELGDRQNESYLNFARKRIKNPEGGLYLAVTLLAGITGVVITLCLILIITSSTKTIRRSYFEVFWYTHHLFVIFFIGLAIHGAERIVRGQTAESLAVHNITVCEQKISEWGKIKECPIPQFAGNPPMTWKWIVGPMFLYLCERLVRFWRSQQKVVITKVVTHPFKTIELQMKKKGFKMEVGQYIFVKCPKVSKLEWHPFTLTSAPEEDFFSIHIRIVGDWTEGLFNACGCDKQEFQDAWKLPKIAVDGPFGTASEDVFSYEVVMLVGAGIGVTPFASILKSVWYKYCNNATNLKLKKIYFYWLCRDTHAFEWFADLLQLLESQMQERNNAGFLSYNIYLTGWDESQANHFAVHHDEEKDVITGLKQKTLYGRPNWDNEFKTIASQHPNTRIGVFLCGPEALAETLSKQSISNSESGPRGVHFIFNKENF
Sequence of NADPH oxidase 4 (Homo sapiens) (Q9NPH5 whole entry, looked up): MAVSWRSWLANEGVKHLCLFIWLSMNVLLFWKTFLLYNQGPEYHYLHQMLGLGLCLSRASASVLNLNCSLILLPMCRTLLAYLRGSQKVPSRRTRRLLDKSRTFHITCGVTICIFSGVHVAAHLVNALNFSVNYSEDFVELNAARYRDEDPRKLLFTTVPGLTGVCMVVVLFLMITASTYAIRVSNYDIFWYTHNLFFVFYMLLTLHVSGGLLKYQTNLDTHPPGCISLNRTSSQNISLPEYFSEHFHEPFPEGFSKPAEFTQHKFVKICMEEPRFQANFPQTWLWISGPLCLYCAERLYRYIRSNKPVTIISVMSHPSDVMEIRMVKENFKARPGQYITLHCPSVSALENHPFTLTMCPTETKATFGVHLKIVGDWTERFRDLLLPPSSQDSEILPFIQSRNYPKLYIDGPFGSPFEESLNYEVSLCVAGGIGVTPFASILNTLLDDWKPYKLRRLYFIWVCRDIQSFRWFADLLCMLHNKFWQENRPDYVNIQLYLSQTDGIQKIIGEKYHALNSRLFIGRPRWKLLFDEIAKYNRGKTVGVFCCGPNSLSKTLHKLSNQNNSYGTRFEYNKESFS
Sequence of NADPH oxidase 5 (Homo sapiens) (Q96PH1 whole entry, looked up): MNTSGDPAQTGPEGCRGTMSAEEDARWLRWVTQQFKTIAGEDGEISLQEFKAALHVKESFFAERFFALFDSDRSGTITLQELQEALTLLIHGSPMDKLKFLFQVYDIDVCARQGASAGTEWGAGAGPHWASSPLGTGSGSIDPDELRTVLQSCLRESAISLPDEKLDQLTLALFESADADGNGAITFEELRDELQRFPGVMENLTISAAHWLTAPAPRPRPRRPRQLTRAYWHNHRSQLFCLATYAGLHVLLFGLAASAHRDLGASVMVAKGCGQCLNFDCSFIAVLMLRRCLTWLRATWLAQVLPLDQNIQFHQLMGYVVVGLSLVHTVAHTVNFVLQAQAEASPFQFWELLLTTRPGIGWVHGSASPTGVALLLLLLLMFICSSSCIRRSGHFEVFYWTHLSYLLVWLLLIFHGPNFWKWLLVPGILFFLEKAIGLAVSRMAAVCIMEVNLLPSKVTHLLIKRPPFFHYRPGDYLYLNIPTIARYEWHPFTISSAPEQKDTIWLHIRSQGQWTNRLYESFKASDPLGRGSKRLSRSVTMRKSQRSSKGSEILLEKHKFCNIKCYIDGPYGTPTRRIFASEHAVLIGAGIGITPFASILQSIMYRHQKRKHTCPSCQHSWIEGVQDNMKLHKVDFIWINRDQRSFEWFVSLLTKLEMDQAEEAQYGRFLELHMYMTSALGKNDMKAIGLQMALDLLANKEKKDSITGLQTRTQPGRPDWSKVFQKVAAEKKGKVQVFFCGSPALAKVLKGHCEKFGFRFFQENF

As to `C[N+](C)(C)CCCCNC(=O)[C@H]1C[C@H]2C(=O)N[C@@H](CCCC[N+](C)(C)C)C(=O)N2[C@H]1c1ccc(O)cc1`, the z-score is -0.0772 (inactive) and -0.0145 (inactive) in test [1]; -0.373 (inactive) and 0.369 (inactive) in test [3]; -0.114 (inactive) and -1.21 (inactive) in [4]; -1.78 (inactive) and -0.688 (inactive) in test [5]; 0.154 (inactive) and -2.13 (inactive) in [6]; -0.809 and 0.448 in [7]. For the same compound, the z-score in test [8] was -1.13 (inactive) and -2.89 (inactive); in [9], -0.108 (inactive) and -3.27 (inactive); in test [10], -0.693 and -2.66. The composite z-score in test [2] was -0.0984 and -0.447.

In the case of `CCCC[C@@H]1CN2[C@@H](CC[C@@H](C)[C@@H]2c2ccc(Br)cc2)C(=O)O1`, the z-score in test [1] was -0.247 (inactive) and -1.23 (inactive); in test [3] it was 0.952 (inactive) and 1.74 (inactive); in test [4] it was -0.255 (inactive) and 0.94 (inactive); in test [5], 0.0015 (inactive) and -0.273 (inactive); in [6], 0.367 (inactive) and 0.443 (inactive); in test [7], -1.02 and -0.612. Besides, the z-score was 1.18 (inactive) and -0.0488 (inactive) in test [8]; 0.883 (inactive) and 0.821 (inactive) in test [9]; 0.637 and 0.0426 in test [10]. Further, in [2], the composite z-score was -0.0601 and -0.0141.

For the compound `COC(=O)[C@@]1(Cc2ccccc2)[C@H]2c3cc(C(=O)N(C)C)n(C[C@H](O)CO)c3C[C@H]2CN1C(=O)c1ccccc1`, the z-score is -0.741 (inactive) and -1.44 (inactive) in test [1]; 0.67 (inactive) and 0.448 (inactive) in [3]; 0.324 (inactive) and 0.32 (inactive) in test [4]; 1.28 (inactive) and 0.776 (inactive) in test [5]; 0.789 (inactive) and 0.446 (inactive) in [6]; -0.0187 and -0.333 in [7]. In addition, the z-score in test [8] was -0.0779 (inactive) and 0.104 (inactive); in test [9], -3.17 (inactive) and -0.539 (inactive); in [10], -4.08 and -0.292. Also, the composite z-score in [2] is 0.0903 and 0.415.

For the compound `C=CCN(C(=O)C1N(CCOCCO)C(=O)C2C(C(=O)O)C3C=CC21O3)C(C)(C)C` (stereo not given), the z-score in [1] was -0.265 (inactive) and -0.45 (inactive); in test [3], 0.901 (inactive) and -0.5 (inactive); in test [4] it was 0.264 (inactive) and 0.438 (inactive); in test [5], -0.944 (inactive) and -0.84 (inactive); in test [6] it was -0.305 (inactive) and -0.108 (inactive); in test [7], 0.0267 and 0.353. The z-score in test [8] was 0.388 (inactive) and 0.883 (inactive); in test [9], 0.292 (inactive) and -0.3 (inactive); in [10] it was 1.19 and -0.295. Besides, the composite z-score in test [2] was -0.161 and -0.695.

For `C#CCCCON=C1C[C@@H](O)[C@@H](O)[C@@H]2[C@@H]3C(=O)N(C4CCCCC4)C(=O)[C@@H]3CC[C@H]12`, the z-score in test [1] was 0.747 (inactive); in test [3], 0.869 (inactive); in test [4], -0.68 (inactive); in test [5], 0.403 (inactive); in [6], -0.113 (inactive); in test [7] it was -0.126. For the same compound, the z-score in test [8] is -1.26 (inactive); in test [9], -0.426 (inactive); in test [10], -2.7. This compound also registered a composite z-score in [2] of -0.147.

Consider `CC(CO)N1C(=O)[C@@H]2C3C(=O)OCCC=C[C@H]3OC23C=CCN(CCN2CCOCC2)C(=O)[C@@H]13` (stereo not given in full), for which the z-score is -0.671 (inactive) and -0.55 (inactive) in test [1]; 0.0695 (inactive) and 6.53 (inactive) in test [3]; 0.573 (inactive) and 1.15 (inactive) in [4]; 0.727 (inactive) and 0.906 (inactive) in test [5]; 0.138 (inactive) and 0.21 (inactive) in test [6]; -0.38 and -0.0957 in [7]. Besides, the z-score is 1.08 (inactive) and 1 (inactive) in test [8]; 0.376 (inactive) and 0.0486 (inactive) in test [9]; 1.25 and 2.04 in [10]. In test [2], the composite z-score is -0.181 and 0.476.

`C=CCN(Cc1ccccc1)C(=O)C1N(c2ccc(CCO)cc2)C(=O)C2C(C(=O)O)C3C=CC21O3` (stereo not given): the z-score is 0.458 (inactive) and 1.31 (inactive) in test [1]; 1.25 (inactive) and 1.16 (inactive) in test [3]; 0.401 (inactive) and 0.572 (inactive) in test [4]; 0.0406 (inactive) and -0.339 (inactive) in test [5]; -0.157 (inactive) and 0.382 (inactive) in [6]; -0.0071 and 0.775 in test [7]. Further, the z-score in test [8] was 0.819 (inactive) and 0.498 (inactive); in test [9], -1.13 (inactive) and -0.149 (inactive); in test [10], 0.865 and 0.168. Also, in [2], the composite z-score was -0.289 and -0.27.

For the compound `C=CCN(CCCCC)C(=O)C1N(CCCCCCO)C(=O)C2C(C(=O)O)C3C=CC21O3` (stereo not given), the z-score in test [1] was -0.559 (inactive) and -0.794 (inactive); in [3], 0.0275 (inactive) and 0.375 (inactive); in test [4], -0.76 (inactive) and 0.22 (inactive); in test [5] it was -0.627 (inactive) and -0.419 (inactive); in test [6], -0.33 (inactive) and 0.404 (inactive); in test [7] it was -0.539 and -0.626. Also, the z-score in test [8] was 1.07 (inactive) and 0.619 (inactive); in [9] it was -0.208 (inactive) and -0.169 (inactive); in test [10] it was 1.08 and 1.26. Further, the composite z-score in test [2] was -0.191 and 0.29.
